Records with an inconclusive call do not appear. Calls of active or inactive are those of the source. The calls were made as follows, unless noted: active = hit-call score of the fitted dose curve at least 0.9, where 1 is the maximum; inconclusive = response in the unintended direction; inactive = score below 0.9.
Assays:
[1] = ATG_TAL_CIS: Attagene CIS-FACTORIAL HepG2 Assay for human TAL Basal Promoter (AID 2282966; active = hit-call score of the fitted dose curve at least 0.9, where 1 is the maximum; inactive = score below 0.9;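 also: background control endpoint measuring basal TAL promoter reporter mRNA not a specific factor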); conditions: HepG2 Attagene cis-factorial TAL promoter reporter; actives raise or lower the signal
In short: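 Background-control endpoint: basal TAL promoter reporter transcripts in transiently transfected HepG2, measured 24 h after dosing. Read-out by RT-PCR with fluorescent primer extension and capillary electrophoresis; gain or loss of signal fitted relative to DMSO.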

[2] = ATG_TGFb_CIS: Attagene CIS-FACTORIAL HepG2 Assay for human Transforming Growth Factor (TGF) (AID 2282967; active = hit-call score of the fitted dose curve at least 0.9, where 1 is the maximum; inactive = score below 0.9); conditions: HepG2 Attagene CIS TGFb reporter, mRNA transcription; actives raise or lower the signal
In short: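 Multiplexed cis-reporter HepG2 system, 24 h treatment; mRNA induction read by fluorescence after RT-PCR and CE; DMSO negative control, bidirectional curve fitting.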

[3] = ATG_VDRE_CIS: Attagene CIS-FACTORIAL HepG2 Assay for human Vitamin D Receptor Element (VDRE) (AID 2282968; active = hit-call score of the fitted dose curve at least 0.9, where 1 is the maximum; inactive = score below 0.9); conditions: HepG2 VDRE cis-reporter transcription, actives raise or lower the signal
In short: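 Compounds were applied for 24 h to HepG2 cells transfected with promoter-regulated reporter units. Total RNA was reverse-transcribed, and reporter amplicons were fluorescently labelled and sized by capillary electrophoresis.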

[4] = target: Nuclear receptor subfamily 1 group I member 3 (Homo sapiens) (UniProt Q14994); test: ATG_CAR_TRANS: Attagene TRANS-FACTORIAL HepG2 Assay for human Constitutive Androstane Receptor (CAR) (AID 2282969); conditions: HepG2 Attagene TRANS-FACTORIAL CAR reporter;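 also: activators raise reporter mRNA above DMSO so AC50 marks induction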
In short: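 Transiently transfected HepG2, multiplex TRANS reporters (CAR-Gal4 chimera driving GAL4-UAS reporter). 24 h dosing. Readout: reporter transcript by RT-PCR + capillary electrophoresis, fluorescence intensity; positive direction vs DMSO.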

[5] = target: Estrogen receptor (Homo sapiens) (UniProt P03372); test: ATG_ERa_TRANS: Attagene TRANS-FACTORIAL HepG2 Assay for human Estrogen Receptor alpha (ERa) (AID 2282970); conditions: HepG2 Attagene TRANS ERa GAL4 reporter, mRNA
In short: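 Reporter transcripts were measured 24 h after dosing by RT-PCR with fluorescent primer extension and capillary electrophoresis. The system is transiently transfected HepG2 expressing exogenous NR-Gal4 chimeras driving GAL4-UAS reporters; DMSO is the baseline.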

[6] = target: Steroid hormone receptor ERR1 (Homo sapiens) (UniProt P11474); test: ATG_ERRa_TRANS: Attagene TRANS-FACTORIAL HepG2 Assay for human Estrogen-Related Receptor alpha (ERRa) (AID 2282971); conditions: HepG2 Attagene TRANS reporter, ERRa transactivation
In short: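 Reporter transcripts from ERRa-Gal4 chimera activity measured in transiently transfected human HepG2 cells 24 hours after dosing, using RT-PCR with 6-FAM primer extension, HpaI digestion and capillary electrophoresis; DMSO is baseline.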

[7] = target: X-box-binding protein 1 (Homo sapiens) (UniProt P17861); test: ATG_Xbp1_CIS: Attagene CIS-FACTORIAL HepG2 Assay for human X-box Binding Protein 1 (XBP1) (AID 2282972; active = hit-call score of the fitted dose curve at least 0.9, where 1 is the maximum; inactive = score below 0.9); conditions: HepG2 XBP1 cis-element reporter, Attagene multiplex; actives raise or lower the signal
In short: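 Multiplexed cis-reporter readout in transfected HepG2 liver cells. Exposure lasted 24 hours. Activity in either direction was fitted against DMSO as negative control and baseline.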

[8] = ATG_M_19_TRANS: Attagene TRANS-FACTORIAL HepG2 Assay for M19 Transcription Factor (Internal Marker) (AID 2282974); conditions: HepG2 Attagene TRANS-FACTORIAL M19 internal marker reporter
In short: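 Multiplexed TRANS format: HepG2 liver cells bearing transient GAL4-UAS reporter units, chemical treatment 24 h, reporter transcripts quantified by RT-PCR plus capillary electrophoresis. DMSO defines baseline.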

[9] = target: Estrogen-related receptor gamma (Homo sapiens) (UniProt P62508); test: ATG_ERRg_TRANS: Attagene TRANS-FACTORIAL HepG2 Assay for human Estrogen-Related Receptor gamma (ERRg) (AID 2282977); conditions: HepG2 Attagene TRANS reporter, ERRg transactivation;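 also: hits increase reporter signal over DMSO so potencies reflect activators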
In short: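 Exogenous NR-Gal4 chimera activity measured as reporter transcript induction after 24 h in transiently transfected HepG2 cells. RNA reverse-transcribed, PCR-amplified, 6-FAM-labelled and resolved by capillary electrophoresis; increase over DMSO baseline.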

[10] = target: Glucocorticoid receptor (Homo sapiens) (UniProt P04150); test: ATG_GR_TRANS: Attagene TRANS-FACTORIAL HepG2 Assay for human Glucocorticoid Receptor (GR) (AID 2282978); conditions: HepG2 Attagene TRANS GR reporter, mRNA transcription;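 also: activators score as hits since higher reporter transcript over DMSO is fitted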
In short: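 Transiently transfected HepG2 cells express chimeric NR-GAL4 proteins acting on GAL4-UAS reporter units. Compounds are applied for 24 h. mRNA induction over DMSO is measured by capillary electrophoresis.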

[11] = target: Oxysterols receptor LXR-alpha (Homo sapiens) (UniProt Q13133); test: ATG_LXRa_TRANS: Attagene TRANS-FACTORIAL HepG2 Assay for human Liver X Receptor alpha (LXRa) (AID 2282980); conditions: HepG2 Attagene TRANS reporter, LXRa transactivation
In short: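 Chemical-induced reporter mRNA measured by RT-PCR with fluorescent labelling and capillary electrophoresis after 24 h dosing of transiently transfected HepG2 cells expressing exogenous NR-Gal4 chimeras; increases scored against DMSO baseline.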

[12] = target: Oxysterols receptor LXR-beta (Homo sapiens) (UniProt P55055); test: ATG_LXRb_TRANS: Attagene TRANS-FACTORIAL HepG2 Assay for human Liver X Receptor beta (LXRb) (AID 2282981); conditions: HepG2 Attagene TRANS GAL4-LXRb reporter, mRNA
In short: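 Multiplexed reporter assay, HepG2, 24 h dosing. Fluorescence of labelled RT-PCR products after capillary electrophoresis gives transcript level; positive fitting direction relative to DMSO.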

[13] = target: Hepatocyte nuclear factor 4-alpha (Homo sapiens) (UniProt P41235); test: ATG_HNF4a_TRANS: Attagene TRANS-FACTORIAL HepG2 Assay for human Hepatocyte Nuclear Factor 4 alpha (HNF4a) (AID 2282982); conditions: HepG2 HNF4a transactivation reporter, mRNA readout
In short: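 Endpoint reflects transcriptional activation of a GAL4-UAS reporter by an HNF4a-GAL4 chimera in transfected HepG2 cells, 24 h post-dosing. Fluorescence from RT-PCR products separated by capillary electrophoresis; DMSO baseline.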

[14] = ATG_M_06_TRANS: Attagene TRANS-FACTORIAL HepG2 Assay for M06 Transcription Factor (Internal Marker) (AID 2282983); conditions: HepG2 Attagene TRANS M06 internal marker reporter
In short: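 Background-control reporter readout: after 24 h chemical exposure of transiently transfected HepG2 (GAL4-UAS reporter units), mRNA quantified by RT-PCR with fluorescent labeling and capillary electrophoresis. Gain-of-signal fitting against DMSO baseline.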

[15] = ATG_M_32_TRANS: Attagene TRANS-FACTORIAL HepG2 Assay for M32 Transcription Factor (Internal Marker) (AID 2282984); conditions: HepG2 Attagene TRANS M32 internal marker reporter
In short: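 Internal-marker readout from a multiplexed transcription reporter panel. HepG2 cells were transfected with GAL4-UAS reporter units, treated 24 hours, and reporter transcript levels determined by fluorescence after RT-PCR and capillary separation.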

[16] = target: Nuclear receptor subfamily 4 group A member 2 (Homo sapiens) (UniProt P43354); test: ATG_NURR1_TRANS: Attagene TRANS-FACTORIAL HepG2 Assay for human Nuclear Receptor Related Protein 1 (NURR1) (AID 2282985); conditions: HepG2 Attagene TRANS reporter, mRNA readout
In short: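 Endpoint: reporter mRNA increase relative to DMSO. HepG2 cells transfected with reporter units, treated 24 h; RNA processed by RT-PCR, labelling, HpaI digestion and capillary electrophoresis.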

[17] = target: Transcriptional activator Myb (Homo sapiens) (UniProt P10242); test: ATG_Myb_CIS: Attagene CIS-FACTORIAL HepG2 Assay for human Myeloblastosis (Myb) Proto-Oncogene Transcription Factor (AID 2282986; active = hit-call score of the fitted dose curve at least 0.9, where 1 is the maximum; inactive = score below 0.9); conditions: HepG2 Attagene CIS-FACTORIAL Myb reporter transcription; actives raise or lower the signal
In short: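 Using HepG2 liver cells bearing transiently transfected cis-promoter reporter constructs, the assay measures induction or loss of reporter mRNA after 24 hours of dosing. Detection used fluorescently labeled RT-PCR products separated by capillary electrophoresis.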

[18] = ATG_GAL4_TRANS: Attagene TRANS-FACTORIAL HepG2 Assay for GAL4 (Internal Marker) (AID 2282976); conditions: HepG2 Attagene TRANS GAL4 internal marker reporter
In short: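 In transfected human HepG2 liver cells dosed 24 h, GAL4 reporter mRNA serves as a baseline marker. Detection by RT-PCR with fluorescent capillary electrophoresis, activity fitted upward relative to DMSO.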

[19] = target: Bile acid receptor (Homo sapiens) (UniProt Q96RI1); test: ATG_FXR_TRANS: Attagene TRANS-FACTORIAL HepG2 Assay for Farnesoid X Receptor (FXR) (AID 2282979); conditions: HepG2 Attagene TRANS FXR-GAL4 reporter transcription;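 also: hits raise reporter mRNA above DMSO so AC50 marks FXR activation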
In short: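 Reporter transcripts from transfected HepG2 cells were measured 24 h after dosing, using RT-PCR with capillary electrophoresis of 6-FAM-labelled fragments. The read-out reflects activity of exogenous FXR-Gal4 chimera on GAL4-UAS units, with induction relative to DMSO.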

[20] = target: Nuclear respiratory factor 1 (Homo sapiens) (UniProt Q16656); test: ATG_NRF1_CIS: Attagene CIS-FACTORIAL HepG2 Assay for human Nuclear Respiratory Factor 1 (NRF1) Orphan Gene (AID 2282987; active = hit-call score of the fitted dose curve at least 0.9, where 1 is the maximum; inactive = score below 0.9); conditions: HepG2 NRF1 cis-element reporter, Attagene multiplex; actives raise or lower the signal
In short: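 Reporter mRNA induction or loss in HepG2 cells after 24 h dosing; cis-regulated reporter constructs report endogenous transcription-factor activity. Quantified by RT-PCR/capillary electrophoresis fluorescence, DMSO-referenced.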

Measured: outcome

Chain of Nuclear receptor subfamily 4 group A member 2 (Homo sapiens) (P43354 whole entry, looked up): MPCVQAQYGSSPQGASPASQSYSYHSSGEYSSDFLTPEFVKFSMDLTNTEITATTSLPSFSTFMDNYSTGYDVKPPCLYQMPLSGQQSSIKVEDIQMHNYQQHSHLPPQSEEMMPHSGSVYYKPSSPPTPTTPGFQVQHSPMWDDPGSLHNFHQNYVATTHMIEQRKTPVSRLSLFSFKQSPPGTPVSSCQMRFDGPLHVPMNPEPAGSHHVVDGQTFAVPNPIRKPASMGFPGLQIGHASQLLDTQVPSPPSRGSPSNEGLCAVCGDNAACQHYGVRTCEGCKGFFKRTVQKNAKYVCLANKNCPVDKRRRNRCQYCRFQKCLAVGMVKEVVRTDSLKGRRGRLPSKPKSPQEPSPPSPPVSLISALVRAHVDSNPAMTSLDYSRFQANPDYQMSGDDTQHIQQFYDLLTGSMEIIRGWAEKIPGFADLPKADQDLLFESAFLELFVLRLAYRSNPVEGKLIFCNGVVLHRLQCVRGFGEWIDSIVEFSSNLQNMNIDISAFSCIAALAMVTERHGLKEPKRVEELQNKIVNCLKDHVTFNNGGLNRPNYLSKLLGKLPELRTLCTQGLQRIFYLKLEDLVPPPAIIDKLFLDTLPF
Chain of Estrogen receptor (Homo sapiens) (P03372 whole entry, looked up, the tested form may be a part): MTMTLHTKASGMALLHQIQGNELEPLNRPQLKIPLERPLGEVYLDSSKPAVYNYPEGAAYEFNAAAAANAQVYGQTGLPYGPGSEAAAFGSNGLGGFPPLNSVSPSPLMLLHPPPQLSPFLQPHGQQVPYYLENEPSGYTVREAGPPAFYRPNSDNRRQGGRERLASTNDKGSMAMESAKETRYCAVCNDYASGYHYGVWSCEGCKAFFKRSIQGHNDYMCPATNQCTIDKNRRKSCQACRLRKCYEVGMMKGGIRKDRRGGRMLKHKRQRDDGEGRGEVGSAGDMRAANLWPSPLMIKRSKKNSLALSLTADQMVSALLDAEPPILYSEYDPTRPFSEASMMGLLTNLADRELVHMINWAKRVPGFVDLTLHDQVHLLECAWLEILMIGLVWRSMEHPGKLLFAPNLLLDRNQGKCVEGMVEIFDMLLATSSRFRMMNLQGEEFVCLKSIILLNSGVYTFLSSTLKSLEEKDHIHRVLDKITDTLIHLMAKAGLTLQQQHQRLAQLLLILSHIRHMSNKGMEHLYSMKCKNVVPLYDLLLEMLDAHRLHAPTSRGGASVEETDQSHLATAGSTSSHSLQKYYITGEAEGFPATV
Chain of Bile acid receptor (Homo sapiens) (Q96RI1 whole entry, looked up, the tested form may be a part): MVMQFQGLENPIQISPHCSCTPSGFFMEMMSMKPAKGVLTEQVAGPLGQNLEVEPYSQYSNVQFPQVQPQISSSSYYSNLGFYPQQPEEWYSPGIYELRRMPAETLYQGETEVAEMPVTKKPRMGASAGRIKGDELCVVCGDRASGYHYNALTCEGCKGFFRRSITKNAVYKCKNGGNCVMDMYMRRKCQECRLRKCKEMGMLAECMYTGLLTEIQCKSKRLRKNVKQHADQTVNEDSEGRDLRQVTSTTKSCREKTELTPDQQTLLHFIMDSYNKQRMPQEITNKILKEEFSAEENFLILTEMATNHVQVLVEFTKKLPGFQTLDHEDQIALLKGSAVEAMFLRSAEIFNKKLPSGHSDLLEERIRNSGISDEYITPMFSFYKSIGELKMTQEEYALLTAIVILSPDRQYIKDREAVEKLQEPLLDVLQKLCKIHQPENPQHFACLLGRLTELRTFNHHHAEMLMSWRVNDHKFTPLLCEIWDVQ
Chain of Nuclear respiratory factor 1 (Homo sapiens) (Q16656 whole entry, looked up): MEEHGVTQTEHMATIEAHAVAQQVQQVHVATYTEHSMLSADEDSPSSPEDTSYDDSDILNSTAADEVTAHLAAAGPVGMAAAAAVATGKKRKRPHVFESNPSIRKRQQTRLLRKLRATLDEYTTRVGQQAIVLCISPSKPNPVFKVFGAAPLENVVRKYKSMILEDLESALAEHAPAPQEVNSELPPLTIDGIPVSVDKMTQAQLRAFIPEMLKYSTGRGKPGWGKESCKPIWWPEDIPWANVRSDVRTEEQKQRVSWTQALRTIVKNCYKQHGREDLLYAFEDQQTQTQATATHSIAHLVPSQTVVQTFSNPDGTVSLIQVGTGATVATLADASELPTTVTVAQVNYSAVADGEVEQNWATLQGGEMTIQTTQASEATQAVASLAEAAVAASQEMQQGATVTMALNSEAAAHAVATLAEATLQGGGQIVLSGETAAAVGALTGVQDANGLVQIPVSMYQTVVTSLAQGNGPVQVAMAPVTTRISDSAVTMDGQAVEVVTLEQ
Chain of Nuclear receptor subfamily 1 group I member 3 (Homo sapiens) (Q14994 whole entry, looked up, the tested form may be a part): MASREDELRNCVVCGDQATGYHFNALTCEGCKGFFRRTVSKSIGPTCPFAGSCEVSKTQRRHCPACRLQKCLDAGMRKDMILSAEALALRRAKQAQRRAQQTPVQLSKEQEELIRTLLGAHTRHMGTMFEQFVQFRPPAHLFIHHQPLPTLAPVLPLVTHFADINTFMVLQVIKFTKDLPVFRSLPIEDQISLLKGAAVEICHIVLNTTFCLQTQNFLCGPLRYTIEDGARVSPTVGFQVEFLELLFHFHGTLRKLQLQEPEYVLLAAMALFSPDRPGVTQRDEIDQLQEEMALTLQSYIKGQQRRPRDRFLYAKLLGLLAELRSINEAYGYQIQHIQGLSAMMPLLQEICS
Chain of Oxysterols receptor LXR-beta (Homo sapiens) (P55055 whole entry, looked up, the tested form may be a part): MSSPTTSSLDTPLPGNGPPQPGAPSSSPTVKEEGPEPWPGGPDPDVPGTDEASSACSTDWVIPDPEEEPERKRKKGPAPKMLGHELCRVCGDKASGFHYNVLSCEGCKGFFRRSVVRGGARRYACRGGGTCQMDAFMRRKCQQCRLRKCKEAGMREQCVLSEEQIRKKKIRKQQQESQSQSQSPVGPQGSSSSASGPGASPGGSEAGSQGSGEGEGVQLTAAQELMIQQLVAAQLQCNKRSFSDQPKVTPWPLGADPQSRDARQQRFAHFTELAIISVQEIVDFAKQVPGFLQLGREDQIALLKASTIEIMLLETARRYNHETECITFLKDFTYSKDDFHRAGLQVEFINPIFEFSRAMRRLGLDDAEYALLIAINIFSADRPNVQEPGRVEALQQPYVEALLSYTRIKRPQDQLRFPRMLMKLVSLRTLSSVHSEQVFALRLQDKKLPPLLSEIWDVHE
Chain of Oxysterols receptor LXR-alpha (Homo sapiens) (Q13133 whole entry, looked up, the tested form may be a part): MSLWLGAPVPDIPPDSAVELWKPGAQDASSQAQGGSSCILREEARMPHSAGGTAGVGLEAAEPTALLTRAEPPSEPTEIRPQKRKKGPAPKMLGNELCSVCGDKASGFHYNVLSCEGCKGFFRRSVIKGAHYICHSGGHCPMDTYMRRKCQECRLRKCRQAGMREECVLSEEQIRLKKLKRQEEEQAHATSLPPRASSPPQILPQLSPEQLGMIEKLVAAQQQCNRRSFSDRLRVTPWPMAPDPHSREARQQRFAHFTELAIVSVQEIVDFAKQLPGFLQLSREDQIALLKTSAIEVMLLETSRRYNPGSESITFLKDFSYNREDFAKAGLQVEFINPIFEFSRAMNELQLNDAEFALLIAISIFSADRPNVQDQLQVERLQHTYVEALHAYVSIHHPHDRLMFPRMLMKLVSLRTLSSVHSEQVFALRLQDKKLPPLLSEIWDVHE
Chain of X-box-binding protein 1 (Homo sapiens) (P17861 whole entry, looked up): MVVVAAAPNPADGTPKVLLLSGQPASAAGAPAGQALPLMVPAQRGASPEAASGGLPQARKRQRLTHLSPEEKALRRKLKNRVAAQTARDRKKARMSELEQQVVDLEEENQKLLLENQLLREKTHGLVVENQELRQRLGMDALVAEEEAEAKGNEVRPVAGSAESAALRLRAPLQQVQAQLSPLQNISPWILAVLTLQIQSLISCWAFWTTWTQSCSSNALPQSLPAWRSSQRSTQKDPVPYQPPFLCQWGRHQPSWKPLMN
Chain of Transcriptional activator Myb (Homo sapiens) (P10242 whole entry, looked up): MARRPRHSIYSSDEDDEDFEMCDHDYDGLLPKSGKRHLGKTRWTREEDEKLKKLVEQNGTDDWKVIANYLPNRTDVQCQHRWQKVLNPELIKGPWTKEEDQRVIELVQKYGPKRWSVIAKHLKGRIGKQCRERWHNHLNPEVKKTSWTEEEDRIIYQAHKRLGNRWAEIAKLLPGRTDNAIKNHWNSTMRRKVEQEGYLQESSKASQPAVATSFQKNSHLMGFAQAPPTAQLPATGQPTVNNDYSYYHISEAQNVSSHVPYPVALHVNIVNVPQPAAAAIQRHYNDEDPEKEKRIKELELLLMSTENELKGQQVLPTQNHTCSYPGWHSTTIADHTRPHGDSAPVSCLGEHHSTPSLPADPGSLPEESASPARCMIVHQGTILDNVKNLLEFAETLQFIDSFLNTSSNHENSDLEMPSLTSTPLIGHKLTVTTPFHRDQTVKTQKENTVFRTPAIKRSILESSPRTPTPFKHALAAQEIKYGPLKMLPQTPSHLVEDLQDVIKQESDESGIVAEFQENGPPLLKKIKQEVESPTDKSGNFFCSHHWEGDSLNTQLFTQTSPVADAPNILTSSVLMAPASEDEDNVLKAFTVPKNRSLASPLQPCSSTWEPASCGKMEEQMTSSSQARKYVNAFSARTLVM
Chain of Hepatocyte nuclear factor 4-alpha (Homo sapiens) (P41235 whole entry, looked up, the tested form may be a part): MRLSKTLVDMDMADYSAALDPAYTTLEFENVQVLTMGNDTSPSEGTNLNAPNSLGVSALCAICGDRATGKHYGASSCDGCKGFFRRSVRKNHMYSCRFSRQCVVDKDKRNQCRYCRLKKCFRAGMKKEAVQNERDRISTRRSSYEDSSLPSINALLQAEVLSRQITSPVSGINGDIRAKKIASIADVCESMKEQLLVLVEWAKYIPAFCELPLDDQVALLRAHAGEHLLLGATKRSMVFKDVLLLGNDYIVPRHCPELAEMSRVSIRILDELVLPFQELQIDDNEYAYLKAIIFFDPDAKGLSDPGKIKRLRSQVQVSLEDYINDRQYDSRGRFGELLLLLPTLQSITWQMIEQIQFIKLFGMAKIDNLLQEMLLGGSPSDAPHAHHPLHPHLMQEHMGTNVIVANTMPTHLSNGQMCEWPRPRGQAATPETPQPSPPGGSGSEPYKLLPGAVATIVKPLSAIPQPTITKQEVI

C[Si](C)(C)C(F)(F)C(F)(F)C(F)(F)F
inactive: [1] | [2] | [3] | [4] | [5] | [6] | [7] | [8] | [18] | [9] | [10] | [19] | [11] | [12] | [13] | [14] | [15] | [16] | [17] | [20]

O=S(=O)(O)CCC(F)(F)C(F)(F)C(F)(F)C(F)(F)C(F)(F)C(F)(F)F
inactive: [1] | [2] | [3] | [4] | [5] | [6] | [7] | [8] | [18] | [9] | [10] | [19] | [11] | [12] | [13] | [14] | [15] | [16] | [17] | [20]

Reference: PubChem BioAssay (EPA / NIEHS)
